# Assay results published in PubChem BioAssay AID1259422 (The Scripps Research Institute Molecular Screening Center, 2018).
# Screen size: about 640,000 compounds; about 9,300 (1.5%) were called active. For the sample, actives were picked, then their nearest neighbours and some compounds at random. Values without a mark were called inactive. Rule as the data show it: active = inhibition above about 32%; inactive = the rest.
# Assay: TEAD-YAP interaction inhibition, primary screen, TEAD-YAP interaction inhibitor project, luminescence, HEK-TIYL cells (AID 1259422);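 also: 0% = median of test compound wells and 100% = reference inhibitor wells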
# Settings: TEAD-Gal4/YAP UAS-luciferase luminescence, at 9.12 µM, stronger effect = higher value
row,Compound,inhibition
1,CCS(=O)(=O)N1CCN(C(=O)c2ccccc2Cl)CC1,-4.13%
2,c1ccc(-c2cc(NCCCn3ccnc3)nc(-c3ccccn3)n2)nc1,54.3% (active)
3,Cc1ccc(-c2nc3cc(C(C)C)ccc3o2)cc1N,80.7% (active)
4,Fc1cccc(Cn2nnc(-c3ccc4c(c3)OCO4)n2)c1,-36.6%
5,CC(C)(C)NCC(O)COc1c(Br)ccc2c1sc1nc3n(c(=O)c12)CCCCC3 (stereo not given),-32.7%
6,COc1ccc(CC(=O)N/N=C(\C)c2ccccn2)cc1OC,2.58%
7,COc1ccc2cc(C)c3nn(CN4CCOCC4)c(=O)n3c2c1,1.32%
8,CCOC(=O)C1CCN(Cc2cccc([N+](=O)[O-])c2)CC1,-8.78%
9,O=C1c2cccnc2C(=O)N1CNc1ccccc1,2.66%
10,CCCc1cc(=O)[nH]c2nnc(SCC(=O)Nc3cc(OC)ccc3OC)n12,-0.38%
11,Cc1ccc(C2=CC(c3ccccc3F)n3nnnc3N2)cc1 (stereo not given),-31.7%
12,O=[N+]([O-])/C=C/c1ccc2c(ccn2Cc2ccccc2)c1,33.9% (active)
13,CN1CCN(c2ccc(-c3nc4ccc(C(=O)NCc5ccccc5)cc4s3)cc2)CC1,3.92%
14,CCNS(=O)(=O)c1ccc(NC(=O)CCOCC)cc1,9.16%
15,CCOc1ccccc1-n1c(=S)sc2c(=O)n(-c3ccccc3C)c(SCC#N)nc21,-7.3%
16,Cn1cc(-c2ccc3cnc(Nc4ccc(-n5cnc(N6CCOCC6)n5)cc4)nc3c2-c2cnn(C)c2)cn1,88.5% (active)
17,O=C1/C(=C/c2ccc(-c3ccc([N+](=O)[O-])cc3)o2)C=C(c2ccccc2)N1c1cccc(Br)c1,5.51%
18,COc1ccc(C(=O)CSC2=C(C#N)C(c3cccs3)CC(=O)N2)cc1 (stereo not given),-82.2%
19,Cn1cc(-c2cc(Nc3ccc(-n4cnc(N5CCC(O)CC5)n4)cc3)ncc2Cl)cn1,0.35%
20,Cc1ccc(N2C(=O)c3cccc4c(Br)c([N+](=O)[O-])cc(c34)C2=O)c(C)c1,6.15%
21,COc1ccccc1-c1cc2nc(C)c(CCC(=O)Nc3ccccc3C(N)=O)c(C)n2n1,12.4%
22,CCOc1ccccc1C(=O)NCc1ccccc1,-14.4%
23,CCOc1ccc(Cl)cc1S(N)(=O)=O,-4.54%

row,Compound,inhibition
1,O=C(Nc1cccc(N2CCC(NCCc3ccco3)CC2)c1)c1ccncc1,-5.63%
2,CCOC(=O)c1c(NC(=O)CN2CCCC2)sc(C)c1-c1ccccc1,4.43%
3,O=C(Nc1cccc(O)c1)c1ccc(-c2ccccc2)cc1,83.8% (active)
4,Cc1cncn(CC(=O)NCCc2csc(-c3ccccc3)n2)c1=O,-3.04%
5,Nc1nc2c(s1)CCc1c-2no[n+]1[O-],12.3%
6,COC(=O)c1cnn2c(C(F)(F)F)cc(-c3ccc(Br)cc3)nc12,13.7%
7,CCn1cc(C(=O)N2CCc3c(nc(N4CCC(C)CC4)[nH]c3=O)C2)cn1,-0.66%
8,Nc1nc(=O)n(C2OC(CO)C(O)C2O)cc1Br (stereo not given),5.2%
9,CCn1c(CNc2c(C)cccc2C)nnc1SCC(N)=O,-2.12%
10,Nc1nc(Nc2nccc3ccccc23)nc2c1ncn2-c1ccsc1,53.2% (active)
11,CC(C)CCNC(=O)C1CC(=O)N(C2CCCCC2)C1 (stereo not given),1.78%
12,C=CCn1c(SCC(=O)c2ccc(OC)c(C)c2)nnc1-c1ccncc1,4.75%
13,CC1CCN(C2=C(NC3CCCC3)C(=O)c3ccccc3C2=O)CC1,51.5% (active)
14,Cc1cccc(-c2nc(-c3ccc(Cl)cc3)no2)c1,-40.1%
15,COc1ccc(CNc2nc(Nc3ccc(OC)cc3)nc3cc(OC)c(OC)cc23)cc1,1.6%
16,CCC(C)NC(=O)c1ccc(S(=O)(=O)c2ccc(OC)cc2)c([N+](=O)[O-])c1 (stereo not given),32.4% (active)
17,Cc1cc(N2CCCC2)nc(N2CCN(C(=O)c3ccccc3Cl)CC2)n1,33.1% (active)
18,CNC(=O)c1cc(F)ccc1Nc1cc(Nc2ccc(NC(C)=O)cn2)ncc1C(F)(F)F,84.8% (active)
19,N#CCCNc1ncc(-c2ccc(Cl)cc2)cn1,-8.87%
20,COc1ccc(CC2(CCC(=O)NCc3nc(C)cs3)CCC(=O)N2)c2ccccc12 (stereo not given),-13.4%
21,CC(C)n1cnc2c(NC3CCN(Cc4ccccc4)CC3)nc(-c3ccc(N4CCOCC4)nc3)nc21,36.3% (active)
22,CCOC(=O)c1ccc(NC(=O)CSc2nnnn2-c2ccc([N+](=O)[O-])cc2)cc1,-1.87%
23,COC(=O)C1CCN(C(=O)c2ccc(Cl)c([N+](=O)[O-])c2)CC1,1.51%

row,Compound,inhibition
1,COc1ccc(N2C(=O)CC(NNC(=O)c3ccccc3O)C2=O)cc1 (stereo not given),8.23%
2,Brc1ccc(N=c2oc3ccccc3cc2-c2nc3ccccc3[nH]2)cc1,-86.1%
3,Cc1c(SC(F)(F)C(F)C(F)(F)F)c(=O)n(-c2ccccc2)n1C (stereo not given),18.8%
4,Nc1nc(SCC(=O)Nc2ccc(F)c(Cl)c2)n[nH]1,4.23%
5,O=C(NCC1CCCN(Cc2cccn2-c2ncccn2)C1)c1n[nH]c2ccccc12 (stereo not given),33.7% (active)
6,Cc1ccc(/C=C2\SC(=S)N(c3cccc(O)c3)C2=O)o1,-1.97%
7,Fc1ccc(C2C=C(c3cccs3)NC(=S)N2)cc1 (stereo not given),13.5%
8,CCOc1cc(C(=O)OCc2cc(C(C)=O)ccc2OC)cc(OCC)c1OCC,-5.65%
9,COc1ccc(-n2nnnc2-c2nc3ccccc3s2)cc1,74.2% (active)
10,CCOc1ccccc1OCC(=O)NN,58.7% (active)
11,O=C(CCCN1CCc2ccccc2C(O)(c2ccccc2)C1)c1ccc(F)cc1 (stereo not given),-4.26%
12,COC(=O)c1ccccc1Nc1c(-c2ccc(C)c(C)c2)c(=O)c1=O,5.02%
13,CC12CC3(C)CC(O)(C1)CC(C(=O)c1ccccc1)(C2)C3,-1.77%
14,CCn1c(=O)[nH]c(=O)c2c(C(F)(F)F)cc(C(F)(F)F)nc21,-11.4%
15,Cc1cc(OC2CCN(C(=O)c3ccc4[nH]ncc4c3)CC2)ncc1Cl,6.71%
16,O=C(OC1CCS(=O)(=O)C1)c1ccccc1 (stereo not given),-9.29%
17,CCCCCCOC1OC(COC(C)=O)C(OC(C)=O)C(OC(C)=O)C1NC(C)=O (stereo not given),10.2%
18,Oc1ccc2ccccc2c1/C=N/Nc1nccnc1Cl,-25.8%
19,CC1CCN(S(=O)(=O)c2cc(C(=O)Oc3cccc(NC(=O)c4ccccc4)c3)c(Cl)cc2Cl)CC1,-2.37%
20,CCOC(=O)CSc1ccc(C(=O)N2CCN(c3ccccc3OC)CC2)cc1[N+](=O)[O-],3.32%
21,COC(=O)c1cc(S(=O)(=O)Nc2ccc(C(C)=O)cc2)cn1C,-5.94%
22,CCOC(=O)C1=C(C)N(c2ccc(C)cc2)C(=O)/C1=C\c1ccc(OC)cc1,-0.27%
23,CCOc1ccc(S(=O)(=O)Nc2ccc(Cl)cc2C)cc1,53% (active)

row,Compound,inhibition
1,COc1cccc(/C=N/NC(=O)c2cccc(NC(=O)c3ccc(F)cc3)c2)c1O,28.7%
2,CC(C)CC(C(=O)N1CCOCCN(C(=O)C(CC(C)C)N2C(=O)c3ccccc3C2=O)CCOCC1)N1C(=O)c2ccccc2C1=O (stereo not given),-2.73%
3,COc1ccc(-n2cc(C(=O)N3CCN(c4cccc(Cl)c4)CC3)c3ccccc3c2=O)cc1,0.04%
4,COC(=O)c1sc(NC(=O)c2ccncc2)c(C#N)c1C,-4%
5,COc1cc(C2CC(=O)Nc3cc4c(cc32)OCO4)ccc1O (stereo not given),-0.17%
6,CCOc1cc2c(cc1OCC)C(c1cc(OC)ccc1OC)NCC2 (stereo not given),6.48%
7,c1ccc2oc(=Nc3cccc4ccccc34)c(-c3nc4ccccc4[nH]3)cc2c1,41.4% (active)
8,Cc1cc(N2CCOCC2)nc(SCC(=O)N2CCCC2)n1,5.97%
9,CCCN1C(=O)c2ccccc2NC1c1ccc(OC)c(COc2ccc(Cl)cc2)c1 (stereo not given),1.41%
10,O=C(Nc1ccc([N+](=O)[O-])cc1Cl)c1ccccc1Br,12.3%
11,COc1cc(CN2CCN(c3ccccc3OC)CC2)cc(OC)c1,4.91%
12,O=C(NCCc1ccccc1)c1ccc(OC2CCN(C(=O)C3CCCO3)CC2)cc1 (stereo not given),40.4% (active)
13,C/C(CC(=O)Nc1cccc2ccccc12)=N\NC(=O)c1cccnc1,-13.7%
14,O=c1cc(-c2ccccc2)nc(NNc2ccccc2)[nH]1,2.03%
15,CC(C)(C)c1ccc(C(=O)Nc2ccc(N3CCOCC3)c(Cl)c2)cc1,0.56%
16,COc1cc2nc(CN3CCN(c4ccccc4OC)CC3)[nH]c(=O)c2cc1OC,63.6% (active)
17,CCOc1ccc(-c2c(C#N)c(N)nc(OC)c2C#N)cc1,-17.1%
18,Cc1ccc(CCNC(=O)CCCNS(=O)(=O)c2ccc3c(c2)CCC(=O)N3)cc1,1.68%
19,COc1ccc(C2CC(=O)NC3=C2C(=O)CC(c2ccccc2Cl)C3)cc1 (stereo not given),6.64%
20,CC1Nc2c(c(=O)oc3ccccc23)NC1=O (stereo not given),-13.4%
21,CC(=O)Nc1ccc(-c2nc(-c3ccccc3)c3cc(C)ccc3n2)cc1,7.4%
